NS1 inh – qHTS Assay for Inhibitors of Influenza NS1 Protein Function; Potency, µM (doses to about 46.1 µM); actives 0.4% (n = 270,000); AID 2326, 2010; further: actives are rising curves; nearly all actives have a fitted effect of over 50% in size
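Recovery from NS1-induced slow growth read by OD600 in budding yeast switched to galactose assay medium (pH 6.0, -URA) at 1:100 dilution. Compound 23 nl per well; the matching strain lacking NS1 serves as control.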
SARS PLpro yeast – qHTS of Yeast-based Assay for SARS-CoV PLP. S. cerevisiae expressing SARS-CoV PLpro, growth rescue. Potency, µM (top dose mostly 32.9 µM), usual class: activators. actives 0.19% (n = 330,000). AID 485353, 2010; further: nearly all actives have a fitted effect of over 55% in size
AMA1 RON2 block – qHTS for Inhibitors of AMA1-RON; Towards Development of Antimalarial Drug Lead: Primary Screen. AlphaScreen AMA1-biotinylated RON2 peptide binding. Potency, µM (titrated, usually from 58.2 µM), most hits filed as inhibitors. actives 0.2% (n = 360,000). AID 720542, 2013; active means well fitted inhibition curve with a large enough effect; inconclusive means small, poorly fitted or top-dose-only effect; inactive means no such curve, though single readings can be large or run the other way; further: nearly all actives have a fitted effect of over 45% in size
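AMA1 (3D7) with his tag at 25 nM final met compounds first, then biotinylated RON2 peptide at 25 nM; detection used donor plus acceptor beads, 10 µg/mL apiece, read by AlphaScreen after 30 min at room temperature.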
NS1 inh valid – Assay for Inhibitors of Influenza NS1 Protein Function: Hit Validation | 1,400 tested, under 10 active | influenza NS1 function cell assay, 15-point titration | shares compounds with NS1 inh | activity change, negative = inhibition, % at 32.9 µM
Each line names hits and unclear results; the compound was inactive in the other large screens (follow-up assays come after a bar, where shown). A selection: hits, their analogues and other compounds. The true share with any hit is near 0.65%. Unless noted, the call rests on the fitted dose curve.

CN1CC[C@@]2(C)c3cc(O)ccc3N(C)C12 (some centres not stated)	NS1 inh 13µM (no result: SARS PLpro yeast, AMA1 RON2 block) | NS1 inh valid inactive
CCc1ccc(CNc2ccc3c(c2)ncn3C(C)(C)C)cc1	none
COc1ccccc1NC(=O)CNC(=O)Cn1c(C)cc2ccccc2c1=O	none
COc1cc(CNc2ccc(CNc3ncn[nH]3)cc2)ccc1OCc1ccccc1	NS1 inh inconclusive | NS1 inh valid inactive
CCOCCCNC(=O)CN1C(=O)COc2ccc(S(=O)(=O)N3CCC(C)CC3)cc21	none
COc1cccc(-c2cc(=O)c3cc(NC(=O)c4ccc(N(C)C)cc4)ccc3[nH]2)c1	NS1 inh 12.6µM | NS1 inh valid inactive
CCNS(=O)(=O)c1ccc(CCC(=O)N2CCC(C)CC2)cc1	none
c1nc(NC2CCCCCC2)c2[nH]cnc2n1	NS1 inh 10µM | NS1 inh valid inactive
COc1ccc(C(=O)N/C(=C\c2ccccc2)C(=O)Nc2cccc(C(=O)O)c2)cc1	NS1 inh 10µM | NS1 inh valid inactive
CCOCCCn1c(C)nc2c(c1=O)c1nc3ccccc3nc1n2-c1ccc2c(c1)OCCO2	none
O=C(c1cc2ccccc2oc1=O)N(Cc1ccco1)C1CCS(=O)(=O)C1 (configuration not stated)	NS1 inh 8.9µM | NS1 inh valid inactive
O=C(NCc1ccccc1)c1cccc(OCC(=O)N2CCN(C(=O)c3ccco3)CC2)c1	NS1 inh inconclusive | NS1 inh valid inactive
COc1cc(C(O)c2nc(-c3cccc4cccnc34)cs2)ccc1F (configuration not stated)	none (no result: NS1 inh, SARS PLpro yeast)
Cc1ccc(Cl)cc1N1CCN(C(=O)CNC(=O)c2ccc(Br)o2)CC1	none (no result: NS1 inh)
Cc1ccc(S(=O)(=O)Nc2ccccc2C(=O)OC(C)C(=O)Nc2ccc3ccccc3c2)cc1[N+](=O)[O-] (configuration not stated)	NS1 inh 4.47µM | NS1 inh valid inactive
N=c1c(C(=O)NCc2ccco2)cc2c(=O)n3ccccc3nc2n1Cc1ccc(Cl)cc1	NS1 inh 7.9µM | NS1 inh valid inactive
CCOc1ccc(C2N(c3ccc(OC)cc3)C(=O)C3CCCN32)cc1OC (configuration not stated)	none
CC1CCC/C(=N\NC(=S)NCc2ccccc2)C1 (configuration not stated)	none
COc1cc(OC)c(C(=O)OCC(=O)Nc2ccccc2Cl)cc1OC	none
O=C(CCNS(=O)(=O)c1cccs1)Nc1nccs1	none
O=C(c1cc(C2CC2)nn1-c1ccccc1)N1CCN(Cc2ccccc2)CC1	none (no result: NS1 inh, SARS PLpro yeast)
COc1ccccc1/C=C(\NC(=O)c1ccc(OC)c(OC)c1)C(=O)Nc1cccc([N+](=O)[O-])c1	NS1 inh inconclusive
CCNC(=O)c1c(NC(=O)C2COc3ccccc3O2)sc2c1CCCC2 (configuration not stated)	none
COc1ccc(NS(=O)(=O)c2cccc(N/C(=N\S(=O)(=O)c3ccccc3)c3ccc(F)cc3)c2)cc1	NS1 inh 11.2µM | NS1 inh valid inactive
NC(=S)NN=C1c2cc(OCCN3CCOCC3)ccc2-c2ccc(OCCN3CCOCC3)cc21	none
Cc1cc(C(=O)COc2cccnc2[N+](=O)[O-])c(C)n1-c1ccccc1	none
CC1CCN(S(=O)(=O)c2ccc3c(c2)N(CC(=O)NCCCOC(C)C)C(=O)CO3)CC1	NS1 inh inconclusive | NS1 inh valid inactive
O=C1C2CCCN2C(c2ccccc2)N1c1ccc(F)cc1 (configuration not stated)	none
COc1cc2c(cc1OC)C1O[C@](c3ccsc3)(C2)OC2=C1C(=O)CC(C)(C)C2	none (no result: AMA1 RON2 block)
CSCCC(NC(=O)c1ccco1)C(=O)N(C)CC(=O)Nc1c(Cl)cccc1Cl (configuration not stated)	none (no result: NS1 inh)
Cc1nc(NC(=O)c2ccccc2)sc1-c1csc(Nc2ccc(F)cc2)n1	NS1 inh inconclusive (no result: AMA1 RON2 block)
COC(=O)N[C@H](c1ccccc1)[C@@]1(C)C[C@@H]1[C@@H](C)C(=O)Nc1ccc2ccccc2c1	none (no result: NS1 inh, SARS PLpro yeast)
CCOC(=O)Nc1ccc2c(CN3C(=O)NC4(CCCC4)C3=O)cc(=O)oc2c1	none
CCOC(=O)COc1c(OC)cc(Cl)cc1C1Nc2ccccc2C(=O)N1c1ccc(F)cc1 (configuration not stated)	NS1 inh 12.6µM | NS1 inh valid inactive
S=c1nc(-c2csc3c2CCCC3)[nH][nH]1	none
COc1ccc(N(CC(=O)NCCSC2CCCCC2)S(=O)(=O)c2ccccc2)c(OC)c1	NS1 inh 3.98µM (no result: AMA1 RON2 block) | NS1 inh valid inactive
Nc1c(C(=O)CSc2nnc(-c3ccccc3)o2)c(=O)[nH]c(=O)n1C1CC1	none (no result: NS1 inh)
O=C(CN1CCNCC1)NCCSc1ccc(Cl)cc1	none (no result: NS1 inh)
O=C(O)CSCC(=O)O	none (no result: SARS PLpro yeast, AMA1 RON2 block)
